PubChem BioAssay AID1276 (Columbia University Molecular Screening Center, 2008)
Screen size: about 190,000 compounds; about 2,000 (1.1%) were called active. Many of the other results were omitted from the sample, so actives are more common in it than they were. A number with no mark means an inactive call.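 Rule for the calls: active = activation above a set limit, based on mean plus 3 SD of controls (cut at about 140% in these data); inconclusive = one replicate above the limit, the other below; inactive = the rest.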

experiment: activators of APP 5'UTR luciferase reporter, primary screen, SH-SY5Y cells (AID 1276); conditions: SH-SY5Y APP 5'UTR luciferase reporter, luminescence; at 2 µM; hits give high values; zero percent = DMSO vehicle wells

SMILES	activation
COc1ccc(C2=NOC3(CC(=O)N(c4ccc(C)cc4)C3=O)C2)cc1 (stereo not drawn)	-3.01%
O=C(O)/C=C/c1cn(-c2ccccc2)nc1-c1cccs1	-9.09%
Cc1nn2cc(-c3ccc(Cl)cc3)cnc2c1Br	208% (active)
O=C(c1cccc(N2CCCC2=O)c1)N1CCOCC1	10.7%
Cc1ccnc(NC(=O)c2ccc(NC(=O)c3ccco3)cc2)c1	79.3%
Cc1ccc(-c2nc3ccccc3[nH]2)cc1NC(=O)c1sc2ccccc2c1Cl	-3.21%
COC(=O)c1sccc1NC(=O)c1csc2c1CCCC2	-8.07%
O=C(O)CSCc1nc2ccccc2s1	-3.48%
Cc1ccc(NC(=O)Nc2ccc3oc(C)nc3c2)cc1	145% (active)
NC1=NN(c2cccc(C(=O)O)c2)C(=O)C1	135% (active)
Cc1ccc2nc(-c3ccc(NC(=O)CN(C)S(=O)(=O)c4ccccc4)cc3)sc2c1	190% (active)
COc1cccc(C(=O)Nc2ccc(NC(=O)c3ccco3)cn2)c1	25.8%
O=S(=O)(Nc1ccccn1)c1cccc(S(=O)(=O)c2ccc(Cl)cc2)c1	8.9%
CCN1CCC2(CCN(Cc3cn[nH]c3-c3ccc(OC)c(F)c3)C2)C1 (stereo not drawn)	-14.3%
Cc1cc(NC(=O)CSc2nc3c(cc2C#N)CCCCC3)no1	191% (active)
Cc1ncc(CC(=O)n2cc(C(=O)c3cc(Cl)ccc3O)cn2)s1	6.84%
COc1ccccc1OCc1nc2ccccc2s1	142% (active)
O=C(Nc1ccn(Cc2ccc(F)cc2)n1)c1ccncc1	-11.3%
CC1CCCC(C)N1/N=C/c1ccccc1OC(F)F (stereo not drawn)	5.03%
Cc1ccccc1Nc1nc(N)nc(CSc2nnc3ccccn23)n1	59.9%
COc1cc(NC(=O)CN(C)S(=O)(=O)c2ccc3nc(C)sc3c2)cc(OC)c1	17.7%
O=C(CN1CCN(c2ccccn2)CC1)N1CCc2ccccc21	30.9%
Cc1cc(CNCc2c(C(=O)N(C)Cc3ccccc3)nc3ccccn23)nn1C	7.64%
O=C(CC1SCCNC1=O)Nc1ccc(Cl)c(Cl)c1 (stereo not drawn)	-7.34%
CCNc1nc(-c2cc3ccccc3o2)cs1	188% (active)
COc1ccc(Cc2nnc(N/N=C/c3ccccc3O)[nH]c2=O)cc1OC	-85.9%

SMILES	activation
CC(NCc1nc2ccccc2n1C)C12CC3CC(CC(C3)C1)C2 (stereo not drawn)	9.64%
CCCCSc1nnc(-c2ccc(C)cc2)o1	115%
Cc1ccc(-c2nc3ccccc3[nH]2)cc1N	201% (active)
Cc1ccc(N=Cc2c(O)n(-c3nccs3)c(=O)c3ccccc23)c(C)c1	11.8%
Cn1cnnc1SCC(=O)Nc1ccc(N2CCOCC2)cc1	5.51%
COc1ccc(-n2ncc3c(N4CCCc5ccccc54)ncnc32)cc1	48.9%
CN(c1ccc(C(=O)NCCC2=CCCCC2)cc1)S(C)(=O)=O	76%
O=C(O)Cc1sc(-c2ccccc2)nc1-c1cccs1	2.54%
COC(=O)c1ccc(/C=N/N2C(C)CCCC2C)cc1 (stereo not drawn)	53%
COc1ccc2nc(Nc3nc(-c4cc5ccccc5oc4=O)cs3)sc2c1	33%
Cc1cc(C)c2nc(NC(=O)C3CCCO3)sc2c1 (stereo not drawn)	159% (active)
O=C(c1cccc(C(=O)N2CCc3ccccc32)n1)N1CCc2ccccc21	-32.2%
O=C(NCCC1=CCCCC1)c1ccc(Cl)c([N+](=O)[O-])c1	8.77%
O=c1oc2ccccc2cc1-c1csc(Nc2ccc(O)cc2)n1	61%
c1ccc(-c2noc(-c3cccs3)n2)nc1	209% (active)
CC(=O)n1cc([C@@H]2C=C(C(=O)N3CCN(Cc4ccc5c(c4)OCO5)CC3)O[C@H](OCc3ccc(CO)cc3)C2)c2ccccc21	-22.2%
CCOc1ccc2nc(C(=O)N3CCCC(C)C3)sc2c1 (stereo not drawn)	158% (active)
COc1cccc(N(C(=O)C2COc3ccccc3O2)C(C(=O)NC2CCCCC2)c2ccc(O)cc2)c1 (stereo not drawn)	-0.98%
CC(NC(=O)CSc1nc2c(cc1C#N)CN(C)CC2)c1ccccc1 (stereo not drawn)	1.35%
O=C(Nc1ccccc1)c1ccc2c(c1)OCO2	-58.8%
CC1=NNC(=O)C1CCC(=O)N/N=C\c1cccc(Cl)c1 (stereo not drawn)	0.72%
O=C(Nc1ccc2nccnc2c1)c1ccco1	39.6%
CC(=O)Nc1cccc(C(=O)Nc2nc(C)cs2)c1	30.8%
O=C(/C=C\c1cn(-c2ccccc2)nc1-c1cccs1)N1CCOCC1	-5.12%
COc1ccc(C(=O)CSc2nnc(-c3ccco3)o2)cc1	22.7%
CC(C)c1ccc(NC(=O)NC2CCCCC2)cc1	139% (active)

SMILES	activation
O=C(NNC(=O)c1cc2c(s1)CCCC2)c1ccccc1	43.3%
CN(C)S(=O)(=O)c1ccc2oc(SCC(=O)Nc3ccccc3F)nc2c1	135% (active)
Cc1cccc(-n2ncc3c(N4CCc5ccccc54)ncnc32)c1	25.5%
c1ccc(-n2ncc3c(N4CCCC4)ncnc32)cc1	160% (active)
COc1ccc(-c2csc(NC(=O)CCCc3cccs3)n2)cc1	-2.07%
O=C(O)c1ccc(NC(=O)c2cn(-c3ccccc3)nc2-c2ccc(Cl)cc2)cc1	8.51%
COc1cccc(-c2nc(S(=O)(=O)c3ccccc3)c(N3CCOCC3)o2)c1	10.7%
CCCCN(C(=O)COc1ccc(NC(C)=O)cc1)C1CCS(=O)(=O)C1 (stereo not drawn)	6.89%
Cc1cccc(C)c1OCC(=O)NC(Cc1c[nH]c2ccccc12)C(=O)O (stereo not drawn)	10.3%
NS(=O)(=O)c1ccc(NC(=O)COC(=O)C2(c3ccc(F)cc3)CCCC2)cc1	5.99%
CCOc1ccc2nc(SC(CC)C(=O)Nc3cc(C)on3)sc2c1 (stereo not drawn)	1.9%
CN(C(=O)CSc1nncc2ccccc12)C1CCCCC1	56.8%
N=C1C(c2nc3ccccc3s2)=C(O)CN1NC(=O)c1ccc([N+](=O)[O-])cc1	150% (active)
O=C(OCc1ccc([N+](=O)[O-])cc1)c1ccccn1	-1.07%
COc1ccc(-c2[nH]nc(-c3ccccc3)c2-c2nc3ccccc3[nH]2)cc1	-4.36%
CCOc1ccc(CN2CCN(Cc3ccon3)CC2CCO)cc1 (stereo not drawn)	7.1%
Nc1nc(-c2sc3nc4c(cc3c2N)CCCC4)nc(N2CCOCC2)n1	45.3%
COc1cc(OC)c(-n2cc(-c3ccc(Cl)cc3)[nH]c2=O)cc1Cl	-7.27%
Cc1cnc(C(=O)N2CCCC(C(=O)c3ccc(C(F)(F)F)cc3)C2)cn1 (stereo not drawn)	23%
COc1ccc(-c2nn3c(-c4ccccc4)nnc3s2)cc1OC	12.1%
COc1ccc(C2=Nc3cc(C)ccc3OC2)cc1	151% (active)
COc1ccccc1N1CCN(c2ccc([N+](=O)[O-])nc2)CC1	0.38%
CCN1CCC(=NNC(=O)c2ccc(C)c([N+](=O)[O-])c2)CC1	-0.15%
CCOC(=O)CSc1nnc(-c2ccc([N+](=O)[O-])cc2)o1	5.38%
Cc1nc2cc(NC(=O)NCc3ccccc3)ccc2o1	23.1%
O=C(Nc1ccc2oc(-c3ccccc3F)nc2c1)c1ccco1	146% (active)

SMILES	activation
CN1CCNC(=O)C1CC(=O)NCCC1=CCCCC1 (stereo not drawn)	9.01%
COc1ccc2nc(NC(=O)c3ccc(Br)s3)sc2c1	136% (active)
O=C(O)c1ccc2c(c1)C(=O)N(NC(=O)c1ccc(O)cc1)C2=O	-2.99%
CCN(C(=O)Cc1nc(N)n[nH]1)C1(C(=O)Nc2ccccc2)CCCCC1	-3.52%
COCCNC(=S)Nc1cc(S(=O)(=O)N2CCOCC2)ccc1N1CCCCC1	21.7%
O=C(/C=C/c1ccc(N2CCOCC2)cc1)c1ccccc1	140% (active)
COc1ccc(N2C(=O)CC(Sc3n[nH]c(-c4ccc(C)cc4)n3)C2=O)cc1 (stereo not drawn)	14.7%
N/C(=N\OC(=O)c1cc(-c2ccccc2)nc2ccccc12)c1ccncc1	7.36%
COc1ccc(C2=NOC(COC(=O)c3ccc4ccccc4n3)C2)cc1 (stereo not drawn)	16.6%
CCC(=O)Oc1cccc(C(=O)Nc2ccc(-c3nnc(-c4ccco4)o3)cc2)c1	92.5%
CC1COc2ccccc2N1S(=O)(=O)c1ccccc1 (stereo not drawn)	-2.45%
O=C(Nc1ccccc1)Nc1nc2ccccc2s1	212% (active)
C=CCO/N=C/C1=C(O)C(C(=O)OC)C(C)(C)CC1=O (stereo not drawn)	7.9%
CCn1c(SCC(=O)Nc2ccc(C)cc2)nc2nc3c(cc2c1=O)CCCC3	17.6%
OCC1(CCOc2ccccc2)CCN(Cc2cn[nH]c2-c2ccccc2)CC1	7.79%
CCc1ccc(-c2cc(C(=O)NN3CCN(C)CC3)c3ccccc3n2)cc1	47.9%
CCS(=O)(=O)c1ccc2oc(SCC(=O)N3c4ccccc4CC3C)nc2c1 (stereo not drawn)	12.2%
CCOCCCNC(=S)N1CCC(NC(=O)C2CCCCC2)CC1	-16.3%
Cc1ccc(NC(=O)c2cc(-c3ccc(C)o3)nc3ccccc23)nc1	-0.92%
CCOC(=O)CN/C=C(\C#N)c1ccc(F)cc1	29.2%
O=C(Nc1ccc2c(c1)OCCO2)c1ccc(Cl)c(S(=O)(=O)N2CCCCC2)c1	30.1%
Cc1nn(-c2ccccc2)c2c1C(c1cccc([N+](=O)[O-])c1)N(c1ccccc1)C(=O)N2 (stereo not drawn)	11.7%
CC(C)CC(=O)N/C(N)=N/c1nc2ccccc2s1	203% (active)
CCC(C)NC(=O)Cn1nc(C(F)(F)F)c2c1CCC2 (stereo not drawn)	-3.33%
COc1ccc(-n2c(C)cc(C(=O)CSc3nnc(-c4cccs4)o3)c2C)cc1	-0.59%
